# Source: PubChem BioAssay (Tox21)
# Activity calls are given as the source filed them. The call rests on the fitted dose curve; in most records, active means well fitted curve in the direction sought with a large enough effect in the repeat runs; inconclusive means weak or mixed curves; inactive means flat fitted curve, though single readings scatter.
# Experiment: qHTS assay to test for compound auto fluorescence at 535 nm (green) in HEK293 cell free culture (AID 720682)
# Settings: cell-free medium, green autofluorescence 485/535 nm, active compounds read high; series mostly up to 91.3 µM; activity change: at the top concentration
# Text: U.S. Tox21 Program National Center for Advancing Translational Sciences [NCATS] NIH Chemical Genomics Center [NCGC] U.S. Environmental Protection Agency [EPA] National Institutes of Environmental Health Sciences [NIEHS] National Toxicology Program [NTP] U.S. Food and Drug Administration [FDA] Tox21 Assay Overview: Compound auto fluorescence often interferes with screening of the compound library against various biological targets and signaling pathways. Some of these compounds may have fluorophoric properties. Such properties may interfere with the assay outputs resulting in false positives and/or negatives. To decrease such complications and ensure the compound activities are relevant in terms of biological response, the Tox21 10K compound library was screened for auto fluorescence. From the fluorophores used as reporter signals in our screening assays, the auto fluorescence equivalencies of compounds against three fluorophores have been evaluated: Triamterene, Fluorescein and Rose Bengal sodium for blue, green and red fluorescence, respectively. The fluorescence intensities were measured using Excitation/Emission wavelengths at 405/460nm, 485/535nm and 540/590nm for blue, green and red labels, respectively. This assay includes the green fluorescence data.
# Tox21 Assay Protocol Summary: 5 uL of culture medium (DMEM containing 10% FBS) per well was dispensed into black wall/clear bottom 1536-well plates using a Multidrop Combi Dispenser (ThermoFisher Scientific, Waltham, MA). After 23 nL compound or DMSO vehicle was transferred into assay plate by a pintool work station (Kalypsys, San Diego, CA), fluorescence intensities in the assay plates were measured by an Envision (PerkinElmer, Shelton, CT) plate reader using three labels for measuring blue, green and red fluorescence at […] 460, 535 and 590nm respectively.
# On the % scale 0 is the no-effect control and ±100 the full control effect.
Compound,activity change,outcome
CC(=O)CCc1ccc2c(c1)OCO2,-0.0157% (inactive),–
O=C(O)c1cccc(Cl)c1,0.0136% (inactive),–
COc1ncc(F)c2nc(S(=O)(=O)Nc3c(F)cccc3F)nn12,-0.0193% (inactive),–
COc1cccc2c1cc([N+](=O)[O-])c1c(C(=O)O)cc3c(c12)OCO3,-0.232% (inactive),–
C=CCC1=C(C)[C@@H](OC(=O)[C@@H]2[C@@H](C=C(C)C)C2(C)C)CC1=O,0.248% (inactive),–
CCCCOP(=O)(O)OCCCC,-0.0188% (inactive),–
CC(C)(C)C(=O)C(Oc1ccc(Cl)cc1)n1cncn1 (stereo not given),-0.0901% (inactive),–
[Cl][Sn]([Cl])([Cl])[Cl],0.114% [at 95.7 µM] (inactive),–
O=C(O)C(Br)CBr (stereo not given),0.007% [at 95.7 µM] (inactive),–
C#C[C@]1(O)C=C[C@H]2[C@@H]3CCC4=CC(=O)CC[C@@H]4[C@H]3CC[C@@]21CC,-0.0002% [at 46 µM] (inactive),–
CCCCN(CCCCO)N=O,-0.0096% (inactive),–
CC(N)=S,-0.0883% (inactive),–
CCCSC(=O)N(CCC)CCC,-0.0244% (inactive),–
O=C(Nc1ccccc1)N(Cc1ccc(Cl)cc1)C1CCCC1,-0.0221% (inactive),–
O=[N+]([O-])c1cccc2cccnc12,-0.0074% [at 95.7 µM] (inactive),–
CCC/C(=N\OCC)C1=C(O)CC(CC(C)SCC)CC1=O (stereo not given),0.0717% (inactive),–
CC1(C)CON(Cc2ccccc2Cl)C1=O,-0.0158% (inactive),–
Cc1cc(C)nc(Nc2ccccc2)n1,0.0052% (inactive),–
CNC(=O)Oc1cccc(C(C)C)c1,0.0053% (inactive),–
O=S(=O)(O)C(F)(F)C(F)(F)C(F)(F)C(F)(F)C(F)(F)C(F)(F)F,0.101% (inactive),–

Compound,activity change,outcome
C[C@]12CC[C@H]3[C@@H](CC=C4C[C@@H](O)CC[C@@]43C)[C@@H]1CC[C@@H]2O,-0.109% [at 46 µM] (inactive),–
OC(c1ccccc1)(c1ccccc1)C1CCNCC1,0.0163% [at 18.6 µM] (inactive),–
CC1(C(=O)Nc2ccc(O)c(Cl)c2Cl)CCCCC1,0.0127% (inactive),–
O=C(Nc1ccccc1)c1ccccc1I,-0.008% (inactive),–
NC1=NC(=O)C(c2ccccc2)O1 (stereo not given),0.067% [at 46 µM] (inactive),–
OC(Cn1cncn1)(c1ccc(F)cc1)c1ccccc1F (stereo not given),-0.0126% (inactive),–
CCS(=O)(=O)C(C)(C)S(=O)(=O)CC,0.055% [at 46 µM] (inactive),–
CCOP(=S)(OCC)Oc1ncn(-c2ccccc2)n1,-0.0165% (inactive),–
Cc1nnc2n1-c1sc(CCC(=O)N3CCOCC3)cc1C(c1ccccc1Cl)=NC2,–,inactive
CNCC(=O)c1ccc(O)c(O)c1,0.0108% [at 46 µM] (inactive),–
Cc1nc(N)nc(N)n1,-0.0038% [at 95.7 µM] (inactive),–
CCCCOC(=O)c1ccccc1C(=O)O,-0.0798% (inactive),–
CC1=C(C(=O)Nc2ccccc2)S(=O)(=O)CCO1,0.0055% (inactive),–
CSc1nc(N=[N+]=[N-])nc(NC(C)C)n1,-0.0268% (inactive),–
CCOC(=O)NC(=S)Nc1ccccc1NC(=S)NC(=O)OCC,0.0137% (inactive),–
N#CC(CCc1ccc(Cl)cc1)(Cn1cncn1)c1ccccc1 (stereo not given),0.0384% (inactive),–
CNC(=O)Oc1ccccc1C1OCCO1,0.0537% (inactive),–
COCC(=O)N(c1c(C)cccc1C)N1CCOC1=O,0.0233% (inactive),–
C[N+](=O)[O-],0.0409% (inactive),–
CC(CCc1ccccc1)NC(C)C(O)c1ccc(O)cc1 (stereo not given),-0.0006% [at 46 µM] (inactive),–
